Measured values from PubChem BioAssay AID2540 (Sanford-Burnham Center for Chemical Genomics, 2010).
The whole screen tested about 330,000 compounds, of which about 4,100 (1.2%) were called active. Shown is part of a subset that was picked to be rich in actives. A number with no mark means an inactive call. No stated cut-off is given here; in the data, active means inhibition above about 50%; inactive means the rest.

These compounds were tested against Sentrin-specific protease 8 (Homo sapiens) (UniProt Q96LD8) (assay: SENP8 protease inhibitors, primary screen, biochemical, luminescence (AID 2540)). Details: purified SENP8, Z-RLRGG-aminoluciferin cleavage, at 10 µM, stronger effect = higher value.
Sequence of Sentrin-specific protease 8 (Homo sapiens) (Q96LD8 whole entry, looked up): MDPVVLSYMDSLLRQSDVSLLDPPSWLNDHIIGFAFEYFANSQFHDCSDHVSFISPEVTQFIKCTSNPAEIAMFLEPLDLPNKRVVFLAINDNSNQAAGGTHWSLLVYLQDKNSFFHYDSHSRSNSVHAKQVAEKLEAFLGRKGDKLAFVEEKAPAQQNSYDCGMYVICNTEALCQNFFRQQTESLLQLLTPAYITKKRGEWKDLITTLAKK
In the case of CCOC(=O)c1c(N)n(Cc2ccccc2)c2nc3ccccc3nc12, the inhibition is reported as 9.31%.
With COc1cc(Cn2c(N)c(C(=O)NCc3ccco3)c3nc4ccccc4nc32)cc(OC)c1OC the inhibition was 90.9% (active).
For CN(C)P(=S)(Nc1ccccc1)C(Cl)(Cl)Cl (stereo not given), the inhibition was -7.38%.
CC(=O)c1ccc(OC(NC(=O)Cc2ccccc2)C(Cl)(Cl)Cl)cc1 (stereo not given) showed an inhibition of -0.124%.
In the case of CN1CCN(c2cc(N3CCNCC3)ccc2[N+](=O)[O-])CC1, the inhibition is reported as 2.96%.
CCOC(=O)c1c(N)n(CCN2CCOCC2)c2nc3ccccc3nc12 was tested, and the inhibition was 2.3%.
For COc1ccccc1CN1CCN(C(=O)Cc2ccccc2)CC1, the inhibition was -9.12%.
CCOc1ccc(CN(CCCl)CCCl)cc1C(=O)OC was tested, and the inhibition was -7.06%.
With COc1cccc(-c2nc3ccc(N4CCN(C)CC4)cc3[nH]2)c1 the inhibition was 57.4% (active).
Cc1nc2ccc(N3CCN(C)CC3)cc2nc1C was tested, and the inhibition was -5.08%.
